The subject of test [1] is Human papillomavirus type 1a protein E7 (residues 44-93). The test is described as follows: HPV1a E7 fragment binders on microarrays, primary screen, biochemical, small-molecule microarray, residues 44-93, 635 nm fluorescence (AID 1108).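 Further: E7 fragment applied at 1 µg/mL in TBST for 1 h at 4 C; score combines spot fluorescence with its signal to noise ratio.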 To be noted: small-molecule microarray binding, fluorescence 635 nm; higher = more signal.
Test [2] can be described thus: modulators of HCV replicon luciferase signal, primary screen, HCV replication inhibitor project, Huh7 cells, luciferase reporter (AID 1109).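 Further: huh7 hepatoma cells harbouring a luciferase neomycin HCV replicon reporter; luciferase luminescence as measure of HCV replicon replication; test concentration not given here.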 To be noted: 48 h, higher = more signal.
The target in test [3] is Left-right determination factor 2 (Homo sapiens) (UniProt O00292). The test is described as follows: LEFTY2 binders on small-molecule microarrays, primary screen, biochemical, small-molecule microarray, 635 nm fluorescence scan (AID 1110). To be noted: LEFTY2 binding, higher = more signal.
The target in test [4] is Calmodulin-1 (Homo sapiens) (UniProt P0DP23). In words: CALM1 binders on microarrays, EGTA buffer, profiling panel, biochemical, small-molecule microarray, Cy5-labelled CALM1 (AID 1111).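 Further: labelled calmodulin applied in Tris saline Tween buffer holding calcium plus EGTA and DTT.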 To be noted: Cy5-CALM1 binding fluorescence, higher = more signal.
The target is the same in test [5]. In words: calcium-bound CALM1 binders on microarrays, profiling panel, artefact control for SMM control-protein annotation, biochemical, small-molecule microarray, Cy5-labelled CALM1, plus calcium (AID 1112).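 Further: score merges spot fluorescence with signal to noise from triplicate slides.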 To be noted: Cy5-CALM1 binding fluorescence, higher = more signal.
Test [6] is described as follows: small-molecule microarray binders of probe aWnt5a, primary screen, biochemical, biotinylated probe, 635/667 nm fluorescence (AID 1113).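 Further: score merges 667 nm fluorescence intensity with signal-to-noise per printed feature.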 To be noted: higher = more signal.
A short description of test [7]: small-molecule microarray binders of probe aShh, primary screen, biochemical, biotinylated probe, 635/667 nm fluorescence (AID 1114).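 Further: probe is biotin-labelled aShh protein from a stem cell growth factor screen; measures binding of labelled protein to compounds printed on the slide; score merges feature fluorescence at 667 nm with signal-to-noise.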 To be noted: higher = more signal.
Test [8] is described as follows: small-molecule microarray binders of probe aNog, primary screen, biochemical, biotinylated probe, 635/667 nm fluorescence (AID 1115).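 Further: probe is biotinylated aNog protein used at 0.15 µg/mL for 1 h at 4 C; z-score combines 667 nm fluorescence of each spot with its signal to noise.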 To be noted: higher = more signal.
The target of test [9] is Torsin-1A-interacting protein 1 (Homo sapiens) (UniProt Q5JTV8). The test is described as follows: LAP1 binders from COS7 cell lysate, primary screen, small-molecule microarray, 635/667 nm fluorescence (AID 1116). To be noted: COS7-hLAP1 lysate binding, 635 nm fluorescence, higher = more signal.
Test [10] addresses Alpha-bungarotoxin (Bungarus multicinctus) (UniProt P60615). The test is described as follows: alpha-bungarotoxin binders on microarray, profiling panel, artefact control for SMM control protein annotation, biochemical, small-molecule microarray, Alexa647 label, 635/667 nm fluorescence (AID 1117). To be noted: alpha-BTX-A647 binding fluorescence, higher = more signal.

From PubChem BioAssay come the findings set out here.

SMILES strings stand for the structures.

Chain of Left-right determination factor 2 (Homo sapiens) (O00292 whole entry, looked up): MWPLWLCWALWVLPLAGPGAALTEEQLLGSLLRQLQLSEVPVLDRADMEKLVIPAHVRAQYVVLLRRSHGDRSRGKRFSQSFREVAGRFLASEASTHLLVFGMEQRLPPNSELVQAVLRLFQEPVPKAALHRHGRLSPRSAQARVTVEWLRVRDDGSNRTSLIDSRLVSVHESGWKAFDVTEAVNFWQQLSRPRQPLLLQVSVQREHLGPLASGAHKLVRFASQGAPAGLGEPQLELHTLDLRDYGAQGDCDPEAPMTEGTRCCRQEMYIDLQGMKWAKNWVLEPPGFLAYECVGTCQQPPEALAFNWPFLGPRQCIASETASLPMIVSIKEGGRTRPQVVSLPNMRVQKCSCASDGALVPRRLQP
Chain of Torsin-1A-interacting protein 1 (Homo sapiens) (Q5JTV8 whole entry, looked up): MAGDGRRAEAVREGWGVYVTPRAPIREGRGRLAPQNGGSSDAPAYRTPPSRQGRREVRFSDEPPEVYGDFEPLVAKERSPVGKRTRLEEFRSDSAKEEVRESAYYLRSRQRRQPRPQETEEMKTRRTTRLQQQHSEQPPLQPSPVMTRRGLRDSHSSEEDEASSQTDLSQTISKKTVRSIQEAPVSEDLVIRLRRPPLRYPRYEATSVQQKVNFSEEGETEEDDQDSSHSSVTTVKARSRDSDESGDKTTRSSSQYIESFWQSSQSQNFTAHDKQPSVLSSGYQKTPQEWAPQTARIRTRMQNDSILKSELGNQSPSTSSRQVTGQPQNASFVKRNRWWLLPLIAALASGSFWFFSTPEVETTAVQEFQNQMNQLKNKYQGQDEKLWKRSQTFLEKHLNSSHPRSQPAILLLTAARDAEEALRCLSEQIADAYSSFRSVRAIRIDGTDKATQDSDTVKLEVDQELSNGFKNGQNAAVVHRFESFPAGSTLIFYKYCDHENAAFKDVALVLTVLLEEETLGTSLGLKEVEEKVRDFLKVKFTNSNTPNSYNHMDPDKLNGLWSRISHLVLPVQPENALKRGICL
Chain of Alpha-bungarotoxin (Bungarus multicinctus) (P60615 whole entry, looked up): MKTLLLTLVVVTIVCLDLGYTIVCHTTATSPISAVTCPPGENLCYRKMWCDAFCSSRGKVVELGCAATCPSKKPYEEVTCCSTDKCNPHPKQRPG

Consider `CCCNC(=O)OC[C@H]1O[C@H](CCON=C(C)C)C=C[C@@H]1Oc1ccc(OC)cc1`, for which the composite z-score in test [1] is -0.599; in test [3] it was -0.143; in test [4] it was 0.608; in test [5], 0.304; in test [6], -0.0887; in test [7] it was -0.282. For the same compound, the composite z-score in [8] was -0.0927; in test [9], 0.587; in [10], -0.132. The z-score in [2] was -1.12.
Consider `CC1O[C@H]2C3=C(C(=O)[C@@H]4O[C@@H]4[C@H]3O)[C@@H]1C1[C@@H](C)OC=C3[C@H](O)C4O[C@@H]4C(=NOCc4ccccc4)[C@]312` (stereo not given in full), for which the composite z-score in [1] is -0.768; in test [3] it was 0.18; in test [4] it was -0.472; in test [5], -0.177; in test [6], -0.0519; in [7] it was 0.225. Moreover, the values for the composite z-score in test [8], in [9] and in test [10] were -0.347, -0.192 and -0.725, respectively. The z-score in test [2] was -3.71.
Consider `O=C1C[C@@H](O)[C@@H](O)[C@@H]2[C@@H]3C(=O)N(Cc4ccccc4)C(=O)[C@@H]3CC[C@@H]12`, for which the composite z-score in test [1] is 0.467; in [3] it was 0.474; in test [4], -0.0573; in test [5], -0.761; in test [6], -0.195; in test [7], 0.0684. The composite z-score was -0.0784 in [8], 0.442 in test [9] and 0.101 in test [10]. This compound also showed a z-score in [2] of -0.76.
Consider `C#CCCCON=C1[C@H]2CCn3c(=O)n(-c4ccccc4)c(=O)n3[C@H]2[C@H](O)[C@@H]2O[C@H]12`, for which the composite z-score in test [1] was 0.438; in [3] it was 0.602; in [4], -0.312; in [5], -0.273; in test [6], -0.0792; in test [7] it was -0.0146. For the same compound, the figures for the composite z-score in [8], in [9] and in test [10] were -0.17, -0.131 and 0.515, respectively. The z-score in test [2] was -2.97.
Regarding `CCOC(=O)[C@H](CC(C)C)NC(=O)CCC1CC(OC(=O)NCc2cccc3ccccc23)CC2(CCCC(COC(=O)NCCc3ccc(Cl)cc3)O2)O1` (stereo not given in full), the composite z-score was 0.529 in [1]; 0.486 in [3]; 0.0203 in [4]; -0.117 in test [5]; -0.191 in test [6]; -0.473 in test [7]. The composite z-score was -0.114 in [8], 0.161 in test [9] and 0.557 in test [10]. Also, in test [2], the z-score is -0.707.
In the case of `COC(=O)CC=C[C@@H](C)[C@@H](C=NO[C@@H](C)c1cn([C@H](CO)Cc2ccccc2)nn1)NS(=O)(=O)c1ccc(C)cc1`, the composite z-score in test [1] is -0.0476; in test [3] it was 0.739; in test [4] it was -0.598; in test [5], -0.531; in test [6] it was 0.0077; in test [7], -0.0977. The composite z-score was 0.143 in [8], 0.258 in test [9] and -0.331 in test [10]. Besides, in [2], the z-score is -0.858.
As to `O=C1[C@H]2[C@H]3[C@H](O)[C@H](O)CC(=NOC[C@@H](O)COCc4ccco4)[C@H]3CC[C@H]2C(=O)N1c1ccc(F)cc1F`, the composite z-score in test [1] was -3.61; in test [3] it was 0.0845; in [4], -1.3; in test [5], -1.07; in test [6] it was -0.282; in [7], -0.504. Moreover, the composite z-score was 1.39 in test [8], 0.346 in [9] and -0.59 in [10]. In [2], this compound displayed a z-score of -0.988.
In the case of `CO[C@H]1COC(=O)CC=C[C@H](C)[C@@H](OC)COC(=O)[C@@H](C)COC(=O)CC=C[C@@H]1C`, the composite z-score in test [1] was -0.544; in test [3] it was 1.16; in test [4], -2.12; in test [5], -2.84; in test [6], -0.1; in [7] it was -0.0769. The composite z-score was -0.339 in [8], 0.34 in test [9] and -1.47 in test [10]. In [2], this compound displayed a z-score of -1.09.
For `CO[C@H]1COC(=O)CC=C[C@H](C)COC(=O)[C@@H](C)NC(=O)CC=C[C@@H]1C`, the composite z-score in test [1] was -1.45; in [3] it was 1.54; in test [4], -1.13; in [5], -2.44; in [6], -0.0816; in test [7], -0.0035. Moreover, the composite z-score in [8] was -0.137; in [9], 0.621; in test [10], 0.13. This compound gave a z-score in [2] of -1.83.
`CC(CCN1CCCCc2nc(C)c(C)cc21)=NOC[C@@H](O)COCc1ccco1`: the composite z-score is -1.68 in [1]; 1.61 in [3]; -1.34 in test [4]; -1.81 in test [5]; -0.129 in test [6]; 0.0121 in test [7]. The composite z-score was -0.911 in [8], 0.43 in test [9] and -0.527 in test [10]. This compound displayed a z-score in test [2] of 0.0716.
`CCOC(=O)C1=NO[C@@]2(C=C(Br)C3(OCCCO3)[C@H]3O[C@H]32)C1`: the composite z-score was 0.339 in test [1]; 1.13 in test [3]; -2.14 in test [4]; -2.64 in test [5]; -0.138 in test [6]; 0.0952 in test [7]. Besides, the composite z-score is -0.452 in [8], -0.143 in [9] and 2.04 in test [10]. The same compound gave a z-score in test [2] of -0.154.
With `CC(CCC(=O)OC[C@H]1O[C@H](C#Cc2ccccc2)C=C[C@@H]1Oc1ccc(C)cc1)=NO[C@H](C)c1cn([C@H](CO)Cc2ccccc2)nn1`, the composite z-score in test [1] was 0.53; in [3], 0.423; in [4] it was 0.0827; in [5], -0.0351; in [6], -0.0924; in test [7], -0.138. Further, the values for the composite z-score in test [8], in test [9] and in [10] were 0.0169, -0.166 and -0.0686, respectively. Further, the z-score in test [2] is -1.57.
In the case of `CCC=CCCC(OC(=O)c1ccc(Br)cc1)C1=CCCCC1=O` (stereo not given), the composite z-score in test [1] was 1.17; in test [3], 0.664; in [4] it was -1.06; in [5], -1.54; in test [6], -0.0512; in test [7], -0.124. The figures for the composite z-score in [8], in test [9] and in test [10] were -0.198, 0.221 and 0.654, respectively. The compound also displayed a z-score in test [2] of -2.38.
Turning to `CC(=O)OC[C@H]1O[C@H](CCON=C2[C@H]3CCn4c(=O)n(-c5ccccc5)c(=O)n4[C@H]3[C@H](O)[C@@H]3O[C@H]23)C=C[C@@H]1OC(C)=O`, the composite z-score in test [1] was 0.253; in test [3], 0.5; in test [4], -0.151; in [5] it was -0.354; in test [6] it was 0.0001; in [7], 0.089. Further, the results for the composite z-score in test [8], in [9] and in test [10] were 0.449, 0.322 and 0.415, respectively. The same compound had a z-score in test [2] of -4.82.
With `C#CCCCON=C1C[C@@H](O)[C@@H](O)[C@@H]2[C@@H]3C(=O)N(C(C)(C)C)C(=O)[C@@H]3CC[C@@H]12`, the composite z-score was 0.0592 in test [1]; -0.442 in [3]; -0.389 in [4]; -0.165 in test [5]; -0.0721 in test [6]; -0.338 in test [7]. The composite z-score in test [8] worked out at 0.305; in test [9], 0.805; in test [10] it was 0.323. Also, in test [2], the z-score was 1.17.
`CCOC(=O)CCN1C(=O)[C@H]2[C@H]3[C@H](O)[C@H](O)CC(=NOCC(C)C)[C@H]3CC[C@H]2C1=O`: the composite z-score in test [1] was -0.245; in test [3], 0.0607; in test [4], -0.271; in test [5], -0.26; in test [6], -0.0346; in test [7], -0.209. Also, the composite z-score stood at 0.0669 in test [8], 0.326 in test [9] and 0.797 in test [10]. The compound also came in with a z-score in test [2] of 0.453.
With `CSCC[C@@H]1NC(=O)CC=C[C@@H](C)COC(=O)[C@@H](C)COC1=O`, the composite z-score in test [1] is -2.17; in test [3] it was 0.294; in test [4], -1.31; in test [5], -1.61; in test [6] it was -0.197; in test [7], -0.366. The composite z-score was -0.15 in [8], 0.574 in [9] and -2.23 in test [10]. In test [2], the z-score was 0.371.
